Experiment [1] in a line: NCI Yeast Anticancer Drug Screen. Data for the rad50 strain (AID 155).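 Also: 0% = growth of vehicle-only cultures of the same strain.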 The note with it: S. cerevisiae rad50 strain growth inhibition, stronger effect = higher value. A digest of the protocol: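 Vehicle-treated cultures provide the reference for the growth inhibition reported for compound-exposed, repair-deficient yeast.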
The nature of experiment [2]: NCI Yeast Anticancer Drug Screen. Data for the mec2-1 strain (AID 157). The note with it: S. cerevisiae mec2-1 strain, stronger effect = higher value. In short, it runs like this:
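Vehicle-treated cultures served as reference for growth inhibition of compound-exposed mec2-1 yeast.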

The nature of experiment [3]: NCI Yeast Anticancer Drug Screen. Data for the sgs1 mgt1 strain (AID 161).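 Also: 0% = growth of cultures given vehicle only.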 The note with it: S. cerevisiae sgs1 mgt1 strain, stronger effect = higher value. A digest of the protocol: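 Genetically altered yeast, compound exposure, growth inhibition relative to vehicle.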
Experiment [4] is described as follows: NCI Yeast Anticancer Drug Screen. Data for the cln2 rad14 strain (AID 165).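 Also: 0% = growth equal to vehicle treated cultures.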 The conditions noted are these: S. cerevisiae cln2 rad14 strain, stronger effect = higher value. A digest of the protocol:
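Each compound was tested on cln2 rad14 yeast. Inhibition of growth was calculated against vehicle-exposed controls.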

Experiment [5] in a line: NCI Yeast Anticancer Drug Screen. Data for the bub3 strain (AID 167). The conditions noted are these: S. cerevisiae bub3 mutant strain, stronger effect = higher value. In short, it runs like this:
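Mutant yeast screening strain plus compound; vehicle-treated cultures serve as the 0% inhibition reference.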

Experiment [6] in a line: NCI Yeast Anticancer Drug Screen. Data for the mlh1 rad18 strain (AID 175). The note with it: S. cerevisiae mlh1 rad18 strain growth inhibition, stronger effect = higher value. In short, it runs like this:
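Vehicle-treated cultures served as the reference for growth inhibition in a yeast strain carrying DNA damage repair alterations exposed to each compound.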

The mark [7] stands for this setting: at 5.0 µM (retest, dose inferred, filed as 0.5).
Where [8] appears, read: at 50.0 µM (retest, dose inferred, filed as 5.0).

The structures appear in SMILES notation. This is part of a sample that, as a whole, favours compounds with a hit. Of some 79,000 tested, about 15% had one in any assay. A number with no mark means an inactive call. The source made the active and inactive calls. Rule as the data show it: active = growth inhibition above about 70%; inactive = the rest.

As to `Cc1ccc([N+](=O)[O-])c2c(NCCCN(C)C)c3ccccc3nc12`, the growth inhibition in experiment [1] (setting [7]) is 79% (active); in experiment [1] (setting [8]), 98% (active); in experiment [1] (at 50.0 µM) it was 97% (active); in experiment [2] (setting [7]) it was 97% (active); in experiment [2] (setting [8]), 99% (active); in experiment [2] (at 50.0 µM), 95.8% (active). In addition, the growth inhibition in experiment [3] (setting [7]) was 93% (active); in experiment [3] (setting [8]), 98% (active); in experiment [3] (at 50.0 µM), 97.2% (active); in experiment [4] (setting [7]), 95% (active); in experiment [4] (setting [8]), 99% (active); in experiment [4] (at 50.0 µM), 77.3% (active). Moreover, the growth inhibition in experiment [5] (setting [7]) is 35%; in experiment [5] (setting [8]) it was 97% (active); in experiment [5] (at 50.0 µM), 87.8% (active); in experiment [6] (setting [7]), 92% (active); in experiment [6] (setting [8]), 99% (active); in experiment [6] (at 50.0 µM) it was 97% (active).
For the compound `COc1ccc([N+](=O)[O-])cc1NC(=O)Nc1ccc(C(=O)OCC(C)C)cc1`, the growth inhibition in experiment [1] (setting [7]) was 11%; in experiment [1] (setting [8]), 36%; in experiment [1] (at 50.0 µM) it was 48.8%; in experiment [2] (setting [7]), 3%; in experiment [2] (setting [8]), 53%; in experiment [2] (at 50.0 µM), 70.2% (active). The growth inhibition in experiment [3] (setting [7]) is 3%; in experiment [3] (setting [8]), 48%; in experiment [3] (at 50.0 µM), 68.2%; in experiment [4] (setting [7]), -10%; in experiment [4] (setting [8]), 56%; in experiment [4] (at 50.0 µM), 57%. For the same compound, the growth inhibition in experiment [5] (setting [7]) is -5%; in experiment [5] (setting [8]) it was 47%; in experiment [5] (at 50.0 µM), 45.3%; in experiment [6] (setting [7]), 13%; in experiment [6] (setting [8]), 3%; in experiment [6] (at 50.0 µM) it was 74.9% (active).
Turning to `C[C@]12C[C@H](c3ccccc3)Nc3ccccc3N1C(c1ccccc1)=NO2`, the growth inhibition in experiment [1] (setting [7]) was 0%; in experiment [1] (setting [8]) it was 83% (active); in experiment [1] (at 50.0 µM), 64.5%; in experiment [2] (setting [7]), -13%; in experiment [2] (setting [8]), 80% (active); in experiment [2] (at 50.0 µM), 59.7%. Further, the growth inhibition in experiment [3] (setting [7]) was 21%; in experiment [3] (setting [8]), 80% (active); in experiment [3] (at 50.0 µM) it was 81.5% (active); in experiment [4] (setting [7]) it was 9%; in experiment [4] (setting [8]), 74% (active); in experiment [4] (at 50.0 µM), 54.4%. Further, the growth inhibition in experiment [5] (setting [7]) is 6%; in experiment [5] (setting [8]), 87% (active); in experiment [5] (at 50.0 µM), 67.4%; in experiment [6] (setting [7]), -8%; in experiment [6] (setting [8]), 88% (active); in experiment [6] (at 50.0 µM), 71% (active).
Consider `C=C1CC[C@@H]2C(C)(C)C(O)CCC2(C)C1COc1ccc2ccc(=O)oc2c1` (stereo not given in full), for which the growth inhibition in experiment [1] (setting [7]) was -10%; in experiment [1] (setting [8]) it was 94% (active); in experiment [1] (at 50.0 µM) it was 85.5% (active); in experiment [2] (setting [7]) it was -4%; in experiment [2] (setting [8]) it was 97% (active); in experiment [2] (at 50.0 µM), 89.3% (active). The growth inhibition in experiment [3] (setting [7]) is -1%; in experiment [3] (setting [8]), 92% (active); in experiment [3] (at 50.0 µM), 86.7% (active); in experiment [4] (setting [7]) it was -5%; in experiment [4] (setting [8]) it was 94% (active); in experiment [4] (at 50.0 µM) it was 85.8% (active). Besides, the growth inhibition was -40% in experiment [5] (setting [7]); 94% (active) in experiment [5] (setting [8]); 86.5% (active) in experiment [5] (at 50.0 µM); -38% in experiment [6] (setting [7]); 93% (active) in experiment [6] (setting [8]); 82.8% (active) in experiment [6] (at 50.0 µM).
In the case of `Nc1nc(Cl)cc(Nc2ccc(Cl)c(Cl)c2)n1`, the growth inhibition in experiment [1] (setting [7]) is -1%; in experiment [1] (setting [8]), 91% (active); in experiment [1] (at 50.0 µM), 72.8% (active); in experiment [2] (setting [7]), -2%; in experiment [2] (setting [8]) it was 73% (active); in experiment [2] (at 50.0 µM), 70.3% (active). Besides, the growth inhibition is -4% in experiment [3] (setting [7]); 77% (active) in experiment [3] (setting [8]); 95.8% (active) in experiment [3] (at 50.0 µM); 16% in experiment [4] (setting [7]); 58% in experiment [4] (setting [8]); 51.7% in experiment [4] (at 50.0 µM). Further, the growth inhibition is 3% in experiment [5] (setting [7]); 92% (active) in experiment [5] (setting [8]); 93.2% (active) in experiment [5] (at 50.0 µM); -3% in experiment [6] (setting [7]); 79% (active) in experiment [6] (setting [8]); 89.8% (active) in experiment [6] (at 50.0 µM).
Regarding `CC(=O)OC1=CC(n2cc(F)c(=O)[nH]c2=O)OC(C)C1=O` (stereo not given), the growth inhibition in experiment [1] (setting [7]) was 23%; in experiment [1] (setting [8]), 58%; in experiment [1] (at 50.0 µM), 69.7%; in experiment [2] (setting [7]), 13%; in experiment [2] (setting [8]) it was 85% (active); in experiment [2] (at 50.0 µM), 88.4% (active). Also, the growth inhibition in experiment [3] (setting [7]) was 24%; in experiment [3] (setting [8]), 64%; in experiment [3] (at 50.0 µM), 86.5% (active); in experiment [4] (setting [7]), 19%; in experiment [4] (setting [8]), 4%; in experiment [4] (at 50.0 µM), 37.5%. The growth inhibition in experiment [5] (setting [7]) is 15%; in experiment [5] (setting [8]), -13%; in experiment [5] (at 50.0 µM), 62.1%; in experiment [6] (setting [7]), 20%; in experiment [6] (setting [8]) it was 57%; in experiment [6] (at 50.0 µM), 51.7%.
`COC(=O)CCC(=O)N1C/C(=C\c2ccccc2)C(=O)/C(=C/c2ccccc2)C1`: the growth inhibition in experiment [1] (setting [7]) was 5%; in experiment [1] (setting [8]), 41%; in experiment [1] (at 50.0 µM) it was 88.6% (active); in experiment [2] (setting [7]), 23%; in experiment [2] (setting [8]), 42%; in experiment [2] (at 50.0 µM), 95.3% (active). In addition, the growth inhibition in experiment [3] (setting [7]) was 5%; in experiment [3] (setting [8]), 56%; in experiment [3] (at 50.0 µM) it was 92.5% (active); in experiment [4] (setting [7]), 9%; in experiment [4] (setting [8]), 19%; in experiment [4] (at 50.0 µM), 16.5%. The growth inhibition in experiment [5] (setting [7]) was 2%; in experiment [5] (setting [8]), 22%; in experiment [5] (at 50.0 µM), 92.5% (active); in experiment [6] (setting [7]) it was 7%; in experiment [6] (setting [8]) it was 38%; in experiment [6] (at 50.0 µM), 95% (active).
With `O=C(Nc1ccc(C(=O)Nc2ccc3c(O)cc(S(=O)(=O)O)cc3c2)cc1)c1ccccc1`, the growth inhibition in experiment [1] (setting [7]) is 0%; in experiment [1] (setting [8]), -2%; in experiment [1] (at 50.0 µM) it was 25.8%; in experiment [2] (setting [7]), 2%; in experiment [2] (setting [8]), 34%; in experiment [2] (at 50.0 µM), -5.7%. Further, the growth inhibition in experiment [3] (setting [7]) was 2%; in experiment [3] (setting [8]), 21%; in experiment [3] (at 50.0 µM), 25.8%; in experiment [4] (setting [7]), 1%; in experiment [4] (setting [8]), -13%; in experiment [4] (at 50.0 µM), 1.4%. The growth inhibition in experiment [5] (setting [7]) is 0%; in experiment [5] (setting [8]) it was -6%; in experiment [5] (at 50.0 µM), 1.15%; in experiment [6] (setting [7]) it was 19%; in experiment [6] (setting [8]), 6%; in experiment [6] (at 50.0 µM) it was 47%.
Turning to `CC1(C)CC(=O)C(CSC(=O)c2ccccc2)=C(O)C1`, the growth inhibition in experiment [1] (setting [7]) was -1%; in experiment [1] (setting [8]) it was 17%; in experiment [1] (at 50.0 µM), -13.9%; in experiment [2] (setting [7]), -2%; in experiment [2] (setting [8]) it was -1%; in experiment [2] (at 50.0 µM), -5.45%. The growth inhibition was -4% in experiment [3] (setting [7]); -3% in experiment [3] (setting [8]); 3.05% in experiment [3] (at 50.0 µM); -2% in experiment [4] (setting [7]); -11% in experiment [4] (setting [8]); 45.6% in experiment [4] (at 50.0 µM). For the same compound, the growth inhibition in experiment [5] (setting [7]) is -2%; in experiment [5] (setting [8]) it was -2%; in experiment [5] (at 50.0 µM), -27.6%; in experiment [6] (setting [7]), -7%; in experiment [6] (setting [8]) it was 15%; in experiment [6] (at 50.0 µM), -6.2%.
With `O=C1C=CC(=Nc2ccc(O)c3ncccc23)c2cccnc21`, the growth inhibition is 34% in experiment [1] (setting [7]); 92% (active) in experiment [1] (setting [8]); 94% (active) in experiment [1] (at 50.0 µM); 11% in experiment [2] (setting [7]); 96% (active) in experiment [2] (setting [8]); 95% (active) in experiment [2] (at 50.0 µM). The growth inhibition was 29% in experiment [3] (setting [7]); 96% (active) in experiment [3] (setting [8]); 95.2% (active) in experiment [3] (at 50.0 µM); -1% in experiment [4] (setting [7]); 95% (active) in experiment [4] (setting [8]); 86.7% (active) in experiment [4] (at 50.0 µM). The growth inhibition is 17% in experiment [5] (setting [7]); 94% (active) in experiment [5] (setting [8]); 95.6% (active) in experiment [5] (at 50.0 µM); 50% in experiment [6] (setting [7]); 95% (active) in experiment [6] (setting [8]); 92.4% (active) in experiment [6] (at 50.0 µM).

Values taken from PubChem BioAssay (NCI).
